A selection: hits, their analogues and other compounds. The true share with any hit is near 2.3%.
CHT PAM – allosteric activators of human choline transporter CHT; Q9GZV3; CHT-expressing cells, membrane potential dye, choline EC20; stronger effect = higher value; LV-AA mutant CHT in HEK293 cells; B-score at 10 µM; 310,000 compounds, 0.49% hits; AID 488977;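 active = initial fluorescence not abnormally high and integrated response B-score, plate-corrected, over 3 SD above library mean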
TMEM16A act – activators or potentiators of mouse TMEM16A chloride channel; HEK293 TMEM16A/YFP-H148Q/I152L, iodide quench fluorescence; stronger effect = lower value; B-score at 10 µM; 340,000 compounds, 0.3% hits; AID 623877;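 active = fluorescence-ratio B-score plate-corrected deviation score at least 3 library SD below zero, with starting fluorescence score within 5 deviations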;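 note: channel opened by trigger with iodide after compound preincubation; score built on the fluorescence ratio of max minus min over baseline; more negative score means more quench and so TMEM16A activation or potentiation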
Target sequence (Q8BHY3 whole entry, looked up): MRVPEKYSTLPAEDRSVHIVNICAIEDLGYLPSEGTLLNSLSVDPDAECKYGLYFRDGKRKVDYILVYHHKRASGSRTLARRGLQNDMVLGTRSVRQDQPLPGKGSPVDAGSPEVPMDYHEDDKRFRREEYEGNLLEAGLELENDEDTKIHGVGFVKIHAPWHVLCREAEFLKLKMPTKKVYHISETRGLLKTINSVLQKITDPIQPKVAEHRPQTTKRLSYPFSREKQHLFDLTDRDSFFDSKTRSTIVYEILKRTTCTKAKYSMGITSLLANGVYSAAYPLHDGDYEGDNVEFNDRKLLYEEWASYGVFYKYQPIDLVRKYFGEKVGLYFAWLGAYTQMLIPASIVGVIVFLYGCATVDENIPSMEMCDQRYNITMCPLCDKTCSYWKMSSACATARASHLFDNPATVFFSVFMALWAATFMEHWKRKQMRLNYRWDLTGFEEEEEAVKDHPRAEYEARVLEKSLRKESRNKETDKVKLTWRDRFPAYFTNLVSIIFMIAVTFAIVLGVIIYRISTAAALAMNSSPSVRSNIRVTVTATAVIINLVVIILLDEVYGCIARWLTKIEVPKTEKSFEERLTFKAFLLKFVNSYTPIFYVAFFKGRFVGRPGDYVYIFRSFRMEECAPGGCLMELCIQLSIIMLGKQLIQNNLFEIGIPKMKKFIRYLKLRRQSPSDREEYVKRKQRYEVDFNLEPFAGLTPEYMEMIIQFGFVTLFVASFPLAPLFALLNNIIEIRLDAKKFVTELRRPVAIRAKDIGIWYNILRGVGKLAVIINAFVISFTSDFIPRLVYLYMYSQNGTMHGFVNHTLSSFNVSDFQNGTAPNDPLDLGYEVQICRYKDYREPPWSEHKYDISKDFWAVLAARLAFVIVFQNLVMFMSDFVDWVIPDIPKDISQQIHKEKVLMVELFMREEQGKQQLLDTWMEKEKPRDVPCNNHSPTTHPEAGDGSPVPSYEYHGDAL
TMEM16A inh – blocks the mouse calcium-activated chloride channel TMEM16A; normalized B-score (activity score, 25-100; higher = stronger inhibition) at 10 µM; 310,000 compounds, 1.2% hits; Q8BHY3; HEK293 TMEM16A/YFP iodide influx fluorescence, ionomycin;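 active = ratio plate-corrected score three or more library SD toward inhibition, starting fluorescence score within five deviations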;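 note: score derived from kinetic fluorescence span divided by baseline fluorescence per well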
CHT inh – human CHT choline transport inhibition; Q9GZV3; CHT-expressing cells, membrane potential dye, choline response; stronger effect = lower value; B-score at 10 µM; 310,000 compounds, 0.86% hits; AID 488975;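 active = B-score over 3 SD under the library average, and starting fluorescence ratio not unusually high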;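 note: choline stimulus applied at its EC90 after an EC20 pre-addition; B-score computed on integrated fluorescence ratio after choline addition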
CHT act confirm – human CHT activation, confirmatory screen. AID 504833. shares compounds with CHT PAM. activation, % at 10 µM. CHT-expressing cells, membrane potential dye fluorescence (FDSS); % of choline EC20–EC90 response window; HEK293 expressing CHT LV-AA mutant; choline added at its EC20. 2,500 compounds, 91% hits;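 active = primary screen active, with duplicate mean activation above negative control mean plus 3 SD, cut at about 11% in these data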
HEK293 MP dye – activity in parental HEK293 cells lacking CHT; shares compounds with CHT PAM; ratio readout change at 10 µM, hits read low; membrane potential dye fluorescence (FDSS); measured after EC20 choline addition; 2,500 compounds, 62% hits; AID 623908;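 active = duplicate-averaged ratio beyond 3 SD from buffer wells, up or down, though filed actives are nearly all decreases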
Large screens that a line does not name were inactive (follow-up assays come after a bar, where shown).

C=CCNCc1ccc(C(=O)NCCCCCCC)cc1[N+](=O)[O-]	none
CCc1ccc(OCC(=O)Nc2ccncc2)c(Br)c1	none
Cc1ccc(S(=O)(=O)Nc2nncs2)cc1	CHT PAM 9.5 | CHT act confirm inactive | HEK293 MP dye inactive
COc1ccc(-c2noc(C(C)NC(=O)c3ccco3)n2)cc1OC (stereo not given)	none
COc1cccc(CNC(=O)CCC2CCCN(c3cc(C)nc(N(C)C)n3)C2)c1 (stereo not given)	none | CHT act confirm 48 | HEK293 MP dye -40
CCN1CCc2nc(NC(=O)C(c3ccccc3)c3ccccc3)sc2C1	none | CHT act confirm 17 | HEK293 MP dye inactive
CCOC(=O)c1c(NC(=O)Cc2ccccc2)sc2c1CCN(CC)C2	none | CHT act confirm 34 | HEK293 MP dye -35
CCCCN(CC)C(=S)Nc1ccc2nc(N3CCN(C)CC3)cc(C)c2c1	none | CHT act confirm 26 | HEK293 MP dye -26
CC(C)(C)c1cc[n+](C2=C([O-])c3ccccc3C(=O)/C2=N\S(=O)(=O)c2cccs2)cc1	none
Cc1nnc(NC(=O)C2CC(=O)N(c3ccc4c(c3)OCCO4)C2)s1 (stereo not given)	none (no result: CHT PAM, TMEM16A inh, CHT inh)
Cc1cccc(NC(=O)NNC(=O)c2ccccn2)c1	none (no result: CHT PAM, TMEM16A inh, CHT inh)
CC(C)N(Cc1ccccc1)C(=O)COC(=O)C1CCN(c2ccc(C(F)(F)F)cn2)CC1	none (no result: CHT PAM, TMEM16A inh, CHT inh)
CC(=O)Nc1ccc(N/C(N)=N/c2nc(C)cc(C)n2)cc1	none
CN1C2=NCCN2C(=O)c2ccccc21	CHT PAM 9.4 | CHT act confirm 29 | HEK293 MP dye -52
CCN(CC)CCNC(=O)c1ccc(NC(=O)c2cc(S(=O)(=O)N3CCCCC3)ccc2N2CCOCC2)cc1	none (no result: CHT PAM, TMEM16A inh, CHT inh)
CC(C)C[C@H](CO)Nc1nc(Nc2cccc(Cl)c2)c2ncn(C(C)C)c2n1	none
C#CCOCCOCCOCCNc1nc(N2CCN(C(=O)[C@H](CCCCN)n3cc([C@@H](N)CC(C)C)nn3)CC2)nc(N2CCN(C(=O)[C@H](CCCCN)n3cc([C@@H](N)CC(C)C)nn3)CC2)n1	none | CHT act confirm 56 | HEK293 MP dye -39
COc1ccc(Cl)cc1NC(=O)CN(C)C(C)C(=O)NC(=O)NC1CCCCC1 (stereo not given)	none
CCOC(=O)c1sc2nc(C)nc(NCc3ccc(Cl)cc3)c2c1C	none
COc1ccc(/C=N/Nc2ccccn2)cc1OC	none | CHT act confirm 42 | HEK293 MP dye -43
CCOc1ccc(N(CC(=O)N/N=C(\C)c2cccc(NC(C)=O)c2)S(=O)(=O)c2ccccc2)cc1	none
COC(=O)CN1C(c2cccc(Cl)c2)=Nc2ccc(Cl)cc2C1c1ccccc1 (stereo not given)	none | CHT act confirm 30 | HEK293 MP dye inactive
CN(C)CCCN(C(=O)c1ccc([N+](=O)[O-])o1)c1nc2cc3c(cc2s1)OCO3	none
COc1ccc(OC)c2c(C)cc(N3CCN(C(=O)c4ccc(F)cc4)CC3)nc12	CHT PAM 6.5 | CHT act confirm 41 | HEK293 MP dye -69
Cc1cc(C)c(C#N)c(N2CCCC2)n1	none
Cc1cc(C)c(/C=N/NC(N)=O)c(C)c1/C=N/NC(N)=O	CHT PAM 6.4 | CHT act confirm 47 | HEK293 MP dye -62
CC[n+]1c(C)sc2c(C)cc(C)cc21	CHT PAM 7.8 | CHT act confirm 62 | HEK293 MP dye -60
COc1ccc(C(=O)Nc2ccccc2C(=O)NCCN2CCOCC2)cc1OC	none
O=C1C(=O)N(CCN2CCOCC2)C(c2cccnc2)/C1=C(/O)c1ccccc1 (stereo not given)	none (no result: TMEM16A act)
CCCCCCn1c(CN2CCN(Cc3ccccc3)CC2)nc2c1c(=O)n(C)c(=O)n2C	none | CHT act confirm 24 | HEK293 MP dye inactive
CC1CC1C(=O)N1CCN(S(=O)(=O)c2cccc(F)c2)CC1 (stereo not given)	none
CCN(CC)CCNc1cc(C)nc2c1C(=O)C(=O)C=C2N1CCCCC1	CHT PAM 7.3 | CHT act confirm 65 | HEK293 MP dye -66
O=C(NC1CC2CCC(C1)N2Cc1ccco1)c1ccccc1 (stereo not given)	CHT PAM 7.7 | CHT act confirm inactive | HEK293 MP dye inactive
O=C(NC(=O)c1cccc(F)c1)Nc1nc(-c2ccc(F)cc2)cc(C(F)(F)F)n1	none
Cc1cc(C)c2c(c1)/C(=N\N=c1\sc3ccccc3n1C)C(=O)N2	none | CHT act confirm 23 | HEK293 MP dye inactive
COCCCNC(=O)CCc1ccccc1	none
Cc1ccc(C(=O)OCC(=O)NCc2ccc(Cl)cc2Cl)o1	none (no result: CHT PAM, TMEM16A inh, CHT inh)
CC1(C)Cc2c(sc3nc(NCCN4CCOCC4)n4ncnc4c23)CO1	CHT PAM 6.5 | CHT act confirm 62 | HEK293 MP dye -62
COc1cc(C(CC(=O)N2CCCC2)c2c(OC)cc(OC)c3c(-c4ccccc4)cc(=O)oc23)cc(OC)c1OC (stereo not given)	none
CCCc1cc(=O)[nH]c(SCC(=O)Nc2sccc2C#N)n1	none (no result: CHT PAM, TMEM16A inh, CHT inh)
CN1CCN(CCCn2cnc3c(=O)oc4ccccc4c32)CC1	CHT PAM 9.4 | CHT act confirm 66 | HEK293 MP dye -67
COc1ccc2c(c1)c(C(=O)CN1CCC(C(N)=O)CC1)c(C)n2C	CHT PAM 6.3 | CHT act confirm 65 | HEK293 MP dye -51
Nc1ncnc2c1ncn2C1C=C(CO)C(O)C1O (stereo not given)	none (no result: CHT PAM, TMEM16A inh, CHT inh)
Cc1ccc(S(=O)(=O)C(C#N)c2nc3ccccc3nc2N2CCC(C)CC2)cc1 (stereo not given)	none (no result: CHT PAM, TMEM16A inh, CHT inh)
CC(C)CN1CCN(Cc2cc(F)ccc2-n2cccn2)CC1CCO (stereo not given)	none | CHT act confirm inactive | HEK293 MP dye inactive
Cc1ccc(C)c(S(=O)(=O)N2CCN(C(=O)C3CCN(C(=O)c4ccc(F)cc4)CC3)CC2)c1	none
CCC(=O)c1ccc2c(c1)N(CCCN(C)C)c1ccccc1S2	CHT PAM 9.1 | CHT act confirm 29 | HEK293 MP dye -45
C(=N\Nc1ccccn1)/c1cccnc1	none | CHT act confirm 59 | HEK293 MP dye -54
Cn1c(=O)c2c(SCCN3CCOCC3)nc(C3CCCC3)nc2n(C)c1=O	CHT PAM 7.4 | CHT act confirm 42 | HEK293 MP dye -30
Cc1cccnc1NC(=O)/C=C/c1ccc2c(c1)OCO2	none | CHT act confirm 44 | HEK293 MP dye -40
CCCCOC(=O)N1CCOCCOCCOCC1	none | CHT act confirm 17 | HEK293 MP dye inactive

Assay outcomes as filed in PubChem BioAssay.
